# Screening results deposited in PubChem BioAssay by National Center for Advancing Translational Sciences (NCATS).
# An excerpt weighted towards active compounds, which were near 7.2% of everything screened.
# MARV entry inh: Marburg virus entry inhibition. 300,000 compounds, 1.8% hits. Potency, µM (series often up to 37.8 µM), for inactives: top-dose activity change, negative = inhibition, hits mostly inhibitors. Marburg virus pseudotyped entry inhibition, cell reporter; calls by dose curve; tested in HEK293 cells
# LASV entry inh: inhibitors of Lassa virus binding or cell entry; Lassa virus pseudotype entry inhibition, cell reporter; Potency, µM (doses to about 37.9 µM), for the others: at the top dose activity change, negative = inhibition, actives largely listed as inhibitors; 300,000 compounds, 1.2% hits; AID 540256; calls by dose curve; tested in HEK293 cells; note: nearly all actives have a fitted effect of over 50% in size
# HCV inhibitor: inhibitors of hepatitis C virus infection. Huh7.5.1 HCVcc-Cre infection, luciferase reporter, 44 h. Potency, µM (highest dose often 41.8 µM), for the others: top-dose activity change, negative = inhibition, actives largely listed as inhibitors. 340,000 compounds, 3.4% hits
#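 Antiviral activity was scored by luciferase reporter output from cells infected with HCVcc-Cre (~0.5 moi) in presence of compound, 44 h infection period, cells seeded 1,000/well 4 h prior.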
# RE007 growth inh: less growth of the S. pombe RE007 Vpr strain; S. pombe RE007 Vpr strain, BacTiter-Glo ATP luminescence, 24 h; Potency, µM (doses to about 92.2 µM), for the others: at the highest dose activity change, negative = less growth, actives largely listed as inhibitors; 360,000 compounds, 0.21% hits; AID 651644; active = well fitted falling curve with a large enough effect; inconclusive = small, poorly fitted or top-dose-only effect; inactive = no such curve, though single readings can be large or run the other way; note: nearly all actives have a fitted effect of over 50% in size
#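 Fission yeast strain RE007, carrying one chromosomally integrated HIV-1 vpr copy, was seeded at OD 0.01 in PMG+AL medium with 23 nL pinned compound. After 24 h at 30 °C and 99% humidity, viability was read by BacTiter-Glo luminescence.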
# FMDV antiviral: foot and mouth disease virus antiviral activity; FMDV antiviral cell-based qHTS; Potency, µM (top dose mostly 57.9 µM), without a hit: at the highest dose activity change, negative = inhibition, most hits filed as inhibitors; 410,000 compounds, 1.2% hits; calls by dose curve; tested in HEK293T cells; note: read-out not given here; nearly all actives have a fitted effect of over 45% in size
# Sm TGR inh: S. mansoni TGR enzyme inhibition; purified TGR, DTNB reduction, TNB absorbance 405 nm; AID 485364; Potency, µM (series often up to 114 µM), for inactives: at the highest dose activity change, negative = inhibition, hits mostly inhibitors; 360,000 compounds, 3% hits; Q962Y6; note: nearly all actives have a fitted effect of over 60% in size
#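 Kinetic colorimetric format: TGR-catalysed, NADPH-driven DTNB reduction monitored via TNB absorbance. Enzyme dispensed at 20 nM; compound exposure 15 min at room temperature before reaction start.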
# Numbers without * were called inactive; ? = inconclusive; nt = no result shown; ! = not confirmed by another sample; [ ] = dose if it differs, or a comment. Unless noted, calls come from the whole dose curve; as a rule, active = well fitted curve in the direction sought with a large enough effect; inconclusive = small, poorly fitted or top-dose-only effect, or another doubt; inactive = no such curve, though single readings can be large; an effect the other way counts as inactive or inconclusive. % is set by controls: 0 for no effect and ±100 for the full control effect; potency is the fitted concentration of half-maximal effect.
SMILES,MARV entry inh,LASV entry inh,HCV inhibitor,RE007 growth inh,FMDV antiviral,Sm TGR inh
COc1ccc(C2C3=C(CC(C)(C)CC3=O)Nc3c2c(=O)[nH]c(=O)n3Cc2ccccc2)cc1OC (configuration not stated),-1.2%,-4.1%,13.3%,-14.2%,-24.4%,-28.1%
C=CC[C@@H]1C=C[C@H](ON=C[C@@H](N[S+](=O)([O-])c2ccc(C)cc2)[C@H](C)C=CCC(=O)OC)[C@H](CO)O1,-13.8%[14.2 µM],nt,nt,nt,nt,nt
Cc1c([N+](=O)[O-])c(C(=O)Sc2ccc(Br)cc2)nn1C,5.4%[14.2 µM],-2.0%,3.9%,?,-3.9%,0.501µM*
COc1ccccc1C1CN(CCNC(=O)c2ccccc2Cl)Cc2ccccc2O1 (configuration not stated),nt,nt,nt,nt,8.2%,nt
CCc1nc(N2CCCCC2C)c2oc3ccccc3c2n1 (configuration not stated),18.3µM*,?,?,5.2%,?,8.3%
O=C(C1CCC(CNS(=O)(=O)c2cccs2)CC1)N1CCN(c2ccc(Cl)cc2)CC1 (configuration not stated),nt,?,3.55µM*,-11.7%,31.6µM*,3.0%
CCOC(=O)c1c(C)oc2ccc(O)c(CN(C)C)c12,-3.6%[46.1 µM],-17.2%,14.0%,11.0%,-6.0%,0.6%
CC(C)C[C@@H]1CN(CCCC[C@H]2CNC(=O)C(=O)N2CCC2CCCCC2)C(=O)C(=O)N1CCC1CCCCC1,nt,nt,nt,2.7%,?,nt
CCC(C(=O)NCc1ccco1)N(C(=O)CNS(=O)(=O)c1ccccc1)C1CCCCC1 (configuration not stated),-12.8%,-9.8%,27.6%,6.2%,nt,44.7µM*
CCOC(=O)N1CCN(S(=O)(=O)c2ccc(C(=O)NNc3nc4c(C)cc(C)cc4s3)cc2)CC1,?,?,11.2µM*,5.7%,-16.5%,-15.5%
OC(CON=C1c2ccccc2-c2ccccc21)CN1CCNCC1 (configuration not stated),?,?,2.51µM*,-4.3%,-20.7%,-5.5%
Cc1cc2c(c(-c3cnccn3)c1)OC(CNC(=O)C1CCCN(C)C1)C2 (configuration not stated),nt,nt,nt,nt,-11.7%,nt
CCOCCOC(=O)c1[nH]c2c(c1C)C(=O)CC(c1cccs1)C2 (configuration not stated),?,?,16.9%,4.4%,-24.8%,-1.2%
Cc1ccc(C)c(NC(=O)C(Sc2nc3ccc(C)cc3[nH]2)c2ccccc2)c1 (configuration not stated),8.91µM*,?,?,1.4%,?,6.4%
CC(=O)N1CCN(c2ccc(S(=O)(=O)NCCN(C(C)C)C(C)C)cc2[N+](=O)[O-])CC1,1.2%,-3.5%,1.3%,4.7%,-17.6%,5.2%
O=C1C2C3C=CC(C4CC34)C2C(=O)N1Cc1ccco1 (configuration not stated),-1.5%,1.9%,3.9%,1.2%,-22.0%,50.1µM*
COc1cccc(-c2cc(C(=O)NCc3ccco3)no2)c1,-17.4%,?,-21.1%,2.1%,54.0%,-0.7%
Cc1cc([C@](C)(N)C(=O)O)ccc1P(=O)(O)O,nt,nt,nt,nt,-4.6%,nt
CCOC(=O)c1ccc(S(=O)(=O)N2CCC(C(=O)N3CCN(c4ccccc4OC)CC3)CC2)cc1,-19.3%,-12.7%,10µM*,3.1%,-28.3%,nt
COc1ccc(C(=O)Nc2ccc(S(=O)(=O)N(C)c3ccccc3)cc2)cc1,?,?,12.6µM*,3.3%,?,nt
O=C(Nc1nc2ccc(F)cc2s1)C1=COCCO1,?,2.82µM*,-13.0%,?,?,-4.8%
O=C(NCc1ccco1)c1cc(-c2ccccc2)nc2ccccc12,?,11.3%,?,-0.8%,?,30.9%
CN(C)CCNS(=O)(=O)c1ccc(N2CCN(c3ccc(F)cc3)CC2)c([N+](=O)[O-])c1,18.4µM*,?,10µM*,1.5%,?,1.3%
CC(=O)c1ccc(N2CCN(S(=O)(=O)c3ccc(-c4cnc(C5CC5)o4)cc3)CC2)cc1,nt,10.6%[46.1 µM],7.4%,19.9%,31.6µM*!,6.8%
COc1ccc(NC(=O)C2Cc3c(-c4cccc(F)c4)ccnc3O2)cc1OC (configuration not stated),nt,nt,nt,-5.6%[18.4 µM],15.8µM*,nt
SMILES,MARV entry inh,LASV entry inh,HCV inhibitor,RE007 growth inh,FMDV antiviral,Sm TGR inh
Cc1nc2ccc(S(=O)(=O)N(CC(=O)Nc3ccc(Cl)cc3)Cc3ccccc3)cc2s1,nt,?,nt,nt,-23.4%,0.4%
N#Cc1cn(-c2ccccc2)nc1-c1ccc2c(c1)OCCO2,-27.9%,?,1.5%,11.6%,0.0%,-2.6%
COc1ccc(-c2cn3cccnc3n2)cc1NC(=O)C(C)Oc1ccccc1 (configuration not stated),?,?,22.4µM*,-7.3%,-26.1%,-9.4%
Cc1ccccc1N1C(=O)C2ON(c3ccccc3)C(c3cccnc3)C2C1=O (configuration not stated),-3.7%,6.1%,8.3%,-13.8%,-4.8%,?
COc1ccc(-c2nnc(SCC(=O)Oc3cc(C)ccc3C)o2)cc1,-21.4%[46.1 µM],12.4%[46.1 µM],nt,nt,-22.8%,-3.0%
CCOc1ccc(NC(=O)Cn2cc(C(=O)c3ccccc3)c(=O)c3cc4c(cc32)OCO4)cc1,21.0%[46.1 µM],0.0%[46.1 µM],nt,nt,-5.8%,-2.1%
O=C(NC[C@@H]1CCCN2CCCC[C@H]12)c1cnn(-c2nccc(-c3cc4ccccc4o3)n2)c1C1CC1,nt,nt,nt,nt,-7.4%,nt
O=c1[nH]c(=S)[nH]c2c1[C@H](CCc1cccc(Cl)c1)O[C@H](C1CCCC1)C2,nt,nt,nt,1.2%,-27.9%,nt
Cc1occc1C(=O)NCc1ccc(C(=O)O)o1,?,-11.0%,21.6%,-3.1%,-2.9%,39.8µM*
O=C1C(=O)N(Cc2cccnc2)[C@@H](c2ccccn2)/C1=C(\O)c1ccccc1,12.5%,nt,nt,nt,nt,nt
COC(=O)c1ccc(NC(=O)Nc2cccc(F)c2)cc1,?,?,10µM*,-3.6%,-0.6%,19.9%
CCc1nc(N2CCCCC2C(=O)O)c2oc3ccccc3c2n1 (configuration not stated),-1.3%[46.1 µM],4.1%[46.1 µM],12.1%,2.2%,-8.4%,8.8%
CCN(CC)S(=O)(=O)c1cc(C(=O)Nc2ccc(Cl)cn2)ccc1C,?,?,15.8µM*,-20.2%,-58.6%,2.3%
Cc1cc(NC(=O)c2ccco2)ccc1NC(=O)c1ccco1,5.0%[46.1 µM],23.7%,10.4%,-26.3%,46.1%,-0.7%
CC(=O)Nc1nc2cc3c(cc2s1)OCCO3,nt,nt,?,0.6%,5.4%,-9.4%
C/C(=N\Nc1cc(C)nc(-c2ccccc2)n1)c1cccc([N+](=O)[O-])c1,nt,nt,?,-2.1%,?,0.0%
Cc1ccccc1-c1nnc(SCC(=O)N2CCCCC2)o1,?,-22.2%[46.1 µM],nt,nt,48.7%,4.2%
COc1ccc(NC(=O)N2CC3(CCN(C(=O)c4cccc(F)c4)CC3)C2)cc1,nt,nt,nt,nt,1.5%,nt
Cc1cc(Cl)c(S(=O)(=O)N2CCCCCC2)cc1OCC(=O)NC1CCCCC1,-16.8%,-5.3%,-1.9%,-10.3%[3.69 µM],-3.6%,1.3%
CCc1ccc(/C=C/C(=O)C2C(=O)c3ccccc3C2=O)cc1,?,2.31µM*,?,-25.6%,nt,-25.5%
Cc1ccc(NS(=O)(=O)c2cc([N+](=O)[O-])ccc2NNC(=S)Nc2cccc(Cl)c2)c(C)c1,?,?,?,21.6%,-7.6%,-5.5%
COc1cc(C(=O)Nc2nc(-c3cccs3)cs2)cc(OC)c1OC,18.3µM*,10.3µM*,1.78µM*,-9.1%,nt,-4.7%
